Values joined by “and” are separate entries in the source; they are usually repeats but may differ in a detail not shown here. Equal values may be shown once. Active and inactive are the calls of the source. Rule as the data show it, unless noted: active = inhibition above about 80%; inactive = the rest.
Tests used:
[1] = molecular target: 6-phosphogluconate dehydrogenase, decarboxylating (Homo sapiens) (UniProt P52209); experiment: inhibition of human phosphogluconate dehydrogenase – biochemical, recombinant enzyme, NADPH absorbance, primary screen (AID 1159550;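 active = at least 20% inhibition of 6-phosphogluconate dehydrogenase activity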); conditions: recombinant 6PGD, NADPH absorbance 341 nm; at 10 µM; stronger effect = higher value
[2] = viability loss with induced miR-34 in A549 – imaging, A549 dox-inducible miR-34, nuclei and caspase counts, primary screen (AID 1347080;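 active = compounds whose cell count with miR-34 switched on is under 0.7 times the count with it off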); conditions: A549 miR-34 inducible, Hoechst nuclei count, 48 h
[3] = galactose survival enhancers in mitochondrial complex I cybrids – cell-based, galactose medium, ATP luminescence, primary screen (AID 1645843;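 active = z-score of at least 1.8 in each of two replicates, scored against plate mean and spread of sample wells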;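 also: positive z means more ATP and so rescue of galactose-driven cybrid death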); conditions: complex I mutant cybrid cells, 72 h, stronger effect = higher value
[4] = growth inhibition, single agent or in combination, cell-based, chromothripsis tumors, cisplatin or BGB combos (AID 1671449); conditions: LFS_MB_P medulloblastoma cells;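 also: cells exposed for 96 hours; 0% = vehicle DMSO and 100% = killing by high DMSO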
[5] = growth inhibition, single agent and combos, cell-based, chromothripsis tumors, cisplatin or BGB combos (AID 1671450); conditions: HDN33 neuroblastoma cells, stronger effect = higher value;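 also: cells exposed to compound for four days; 0% = vehicle DMSO and 100% = cell killing by high DMSO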
[6] = growth inhibition, single agents and combos, ICB984, cell-based, cisplatin or BGB combos, synergistic combos for chromothripsis tumors (AID 1671451; call rule not given here;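 also: cells exposed for 96 hours before readout; 0% = vehicle DMSO and 100% = killing by high DMSO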); conditions: ICB984 medulloblastoma cells, drug combinations, stronger effect = higher value
[7] = growth inhibition, single agents and combos, LFS_MB_1R, cell-based, cisplatin or BGB combos, synergistic combos for chromothripsis tumors (AID 1671452); conditions: LFS_MB_1R medulloblastoma cells, stronger effect = higher value;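 also: cells exposed for 96 hours before readout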
[8] = growth inhibition, single agents and combos, HTB85, cell-based, BGB or cisplatin IC20 combos, synergistic combos for chromothripsis tumors (AID 1671453); conditions: HTB85 osteosarcoma cells, drug combinations, stronger effect = higher value;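 also: cells exposed for 96 hours before readout; 0% = vehicle DMSO and 100% = high DMSO killing control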
[9] = growth inhibition, single agents and combos, CRL2098, cell-based, BGB or cisplatin IC20 combos, synergistic combos for chromothripsis tumors (AID 1671454); conditions: CRL2098 osteosarcoma cells, drug combinations, stronger effect = higher value;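 also: cells exposed for 96 h before readout; 0% = vehicle DMSO and 100% = killing by high DMSO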
[10] = growth inhibition, single agents and combos, HD-MB03, cell-based, BGB or cisplatin IC20 combos, synergistic combos for chromothripsis tumors (AID 1671455; in the data active = inhibition above about 83%;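 also: 0% = vehicle DMSO and 100% = high DMSO as cytotoxic control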); conditions: HD-MB03 medulloblastoma cells, stronger effect = higher value
[11] = growth inhibition, single agents and combos, UWB1.289, cell-based, BGB or cisplatin combos, synergistic combos for chromothripsis tumors (AID 1671456); conditions: UWB1.289 ovarian carcinoma cells, stronger effect = higher value;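 also: cells exposed to compound for four days; 0% = vehicle DMSO and 100% = killing by high DMSO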
[12] = growth inhibition, single agents and combos, LFS_MB_2R, cell-based, cisplatin combos, synergistic combos for chromothripsis tumors (AID 1671457); conditions: LFS_MB_2R medulloblastoma cells, stronger effect = higher value;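 also: cells exposed to compound for four days before readout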
[13] = growth inhibition, MDA-MB-436, cell-based, BGB or cisplatin combos, synergistic combos for chromothripsis tumors (AID 1671458; call rule not given here;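 also: cells exposed for 96 hours; 0% = vehicle DMSO and 100% = killing by high DMSO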); conditions: MDA-MB-436 breast carcinoma growth inhibition, drug combinations, stronger effect = higher value
[14] = UWB1.289_BRCA1 ovarian cancer growth, cell-based, BGB or cisplatin combinations (AID 1671459); conditions: UWB1.289 BRCA1 ovarian carcinoma, drug combinations, stronger effect = higher value
[15] = drug combination toxicity in non-malignant astrocytes – cell-based, BGB or cisplatin IC20 combos, cytotoxicity control for chromothriptic childhood tumor combination screen (AID 1671460); conditions: Human astrocytes, viability inhibition, drug combinations, at 0.5 µM, stronger effect = higher value;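 also: cells exposed to compounds for 96 hours before viability readout; 0% = vehicle and 100% = killing control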
[16] = BT084 cell growth, single and combined drugs, ICGC_MB145, cisplatin and BGB IC40 combos (AID 1671461); conditions: BT084 medulloblastoma cells, drug combinations, stronger effect = higher value;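 also: cells exposed to drugs for 96 hours; 0% = vehicle DMSO and 100% = high DMSO full killing control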
[17] = RCMB18 cell growth, single agent and combined, cisplatin and BGB IC40 combos (AID 1671462); conditions: RCMB18 medulloblastoma cells, stronger effect = higher value;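 also: cells exposed to compound for four days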
[18] = CRL1545 cell growth, single agent and combined, cisplatin and BGB IC20 combos (AID 1671464); conditions: CRL1545 osteosarcoma cells, stronger effect = higher value;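 also: cells exposed to compound for 96 hours before readout; 0% = vehicle DMSO and 100% = high DMSO killing control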
[19] = measured here: combination with BGB IC40, at 0.05 µM
[20] = measured here: with BGB IC20 combination, at 0.5 µM
[21] = measured here: with cisplatin IC20 combination, at 0.5 µM
[22] = measured here: combination with cisplatin, at 0.5 µM
[23] = measured here: combination with cisplatin, at 5 µM

Sequence of 6-phosphogluconate dehydrogenase, decarboxylating (Homo sapiens) (P52209 whole entry, looked up): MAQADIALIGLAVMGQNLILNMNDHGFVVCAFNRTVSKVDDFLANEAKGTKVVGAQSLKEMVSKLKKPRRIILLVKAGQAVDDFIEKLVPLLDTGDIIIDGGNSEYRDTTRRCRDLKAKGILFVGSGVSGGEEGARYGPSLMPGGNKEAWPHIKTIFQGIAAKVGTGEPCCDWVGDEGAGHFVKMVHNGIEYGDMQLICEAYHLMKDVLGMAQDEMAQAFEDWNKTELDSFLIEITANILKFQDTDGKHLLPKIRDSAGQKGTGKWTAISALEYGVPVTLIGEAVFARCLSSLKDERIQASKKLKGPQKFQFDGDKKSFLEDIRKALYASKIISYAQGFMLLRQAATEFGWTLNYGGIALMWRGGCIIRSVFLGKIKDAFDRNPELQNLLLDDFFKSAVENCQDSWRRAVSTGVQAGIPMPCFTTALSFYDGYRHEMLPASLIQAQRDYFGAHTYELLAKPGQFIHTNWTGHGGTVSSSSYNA

COc1cc(C2c3cc4c(cc3C(OC3OC5COC(C)OC5C(O)C3O)C3COC(=O)C23)OCO4)cc(OC)c1O (centres undefined)
inhibition [1]: -3.12% (inactive) | fold change ([2]; stronger effect = lower value, cell number ratio, induced over uninduced): 0.803 (inactive) | fold change ([2]; measured here: relative caspase fold change +Dox/-Dox): 1.95 | cell count ([2]; measured here: total cells with miR-34 induction, stronger effect = lower value): 3290 | cell count ([2]; measured here: total cells without miR-34 induction): 4090 | z-score [3]: -1.39 (inactive) | inhibition ([4]; at 0.5 µM, stronger effect = higher value): -32.6% (inactive) and -17.8% (inactive) | inhibition ([4]; measured here: combination with BGB IC20, at 0.005 µM): -28.8% and 2.01% | inhibition ([4]; measured here: combination with BGB IC40, at 0.005 µM): -24.3% and 13.4% | inhibition [4, 19]: -29.9% and -0.69% | inhibition ([4]; measured here: combination with cisplatin, at 0.5 µM, stronger effect = higher value): -45.5% and -45.4% | inhibition ([4]; measured here: combination with cisplatin, at 5 µM, stronger effect = higher value): -34.4% and -6.98% | inhibition ([5]; BGB combo, at 5 µM): 47.6% and 64.8% | inhibition ([5]; at 0.5 µM): 15.7% (inactive) and 26.2% (inactive) | inhibition ([5]; cisplatin combo, at 5 µM): 44.6% and 49% | inhibition [5, 20]: 15.9% and 28.5% | inhibition [5, 21]: -1.85% and 5.29% | inhibition ([5]; single agent, at 5 µM): 68.9% and 70.5% | inhibition ([6]; BGB IC20 combo, at 0.005 µM): -20.6% and 5.1% | inhibition ([6]; BGB IC40 combo, at 0.005 µM): -32.2% and -0.661% | inhibition ([6]; BGB IC40 combo, at 0.05 µM): -74.4% and -28.1% | inhibition ([6]; at 0.5 µM): -29.8% (inactive) and -8.32% (inactive) | inhibition ([6]; cisplatin combo, at 0.05 µM): -80.7% and -31.6% | inhibition ([6]; cisplatin combo, at 0.5 µM): -45.1% and -7.65% | inhibition ([6]; cisplatin combo, at 5 µM): -73.3% and -20.4% | inhibition ([6]; measured here: 5 uM single agent, at 5 µM): -13% and -19.7% | inhibition ([7]; at 0.5 µM): -24.1% (inactive) and -15.7% (inactive) | inhibition [7, 19]: -34.7% and -15.9% | inhibition [7, 22]: -23.9% and -48.9% | inhibition [7, 23]: -59.7% and -24.4% | inhibition ([8]; at 0.5 µM): 3.37% (inactive) and 12.3% (inactive) | inhibition ([8]; measured here: with BGB IC20, at 0.5 µM): -1.07% and 17.8% | inhibition ([8]; measured here: with BGB IC20, at 5 µM): 84.3% and 86% | inhibition ([8]; measured here: with cisplatin IC20, at 0.5 µM): -5.76% and 1.07% | inhibition ([8]; measured here: with cisplatin IC20, at 5 µM): 76.7% and 87% | inhibition ([8]; single agent, at 5 µM): 84.8% and 89.6% | inhibition ([9]; at 0.5 µM): -81.8% (inactive) and -42.5% (inactive) | inhibition ([9]; measured here: combination with BGB at IC20, at 0.5 µM): -58% and -65.7% | inhibition ([9]; measured here: combination with cisplatin at IC20, at 0.5 µM): -127% and -42.7% | inhibition ([10]; at 0.5 µM): 58.9% (inactive) and 63.9% (inactive) | inhibition ([10]; measured here: combo with BGB at IC20, at 0.5 µM): 56.6% and 69.3% | inhibition ([10]; measured here: combo with cisplatin at IC20, at 0.5 µM): 64.2% and 61.2% | inhibition ([11]; at 0.5 µM): -3.51% (inactive) and 0.59% (inactive) | inhibition ([11]; measured here: inhibition with BGB combination, at 0.05 µM): 2.23% and -16.8% | inhibition ([11]; measured here: inhibition with cisplatin combination, at 0.05 µM): -32.6% and -11.7% | inhibition ([12]; at 0.5 µM): -20.7% (inactive) and -2.13% (inactive) | inhibition [12, 22]: -26.1% and 1.95% | inhibition [12, 23]: -15.5% and -45.8% | inhibition ([13]; at 0.5 µM): 19.1% (inactive) and 27.8% (inactive) | inhibition ([13]; measured here: BGB combination, at 0.5 µM): 8.19% and 23.7% | inhibition ([13]; measured here: BGB combination, at 5 µM): 34% and 51.6% | inhibition ([13]; measured here: cisplatin combination, at 0.5 µM): 17.4% and 18.9% | inhibition ([13]; measured here: cisplatin combination, at 5 µM): 53.5% and 66.5% | inhibition ([14]; BGB combination, concentration series, at 5 µM): 13% and 11.6% | inhibition ([14]; at 0.5 µM): -8.08% (inactive) and 2.75% (inactive) | inhibition ([14]; cisplatin combination, concentration series, at 5 µM): -5.18% and 30.7% | inhibition [15]: 37.7% (inactive) and 21.4% (inactive) | inhibition ([15]; measured here: combo with BGB IC20): 41.3% and 27.7% | inhibition ([15]; measured here: combo with cisplatin IC20): 11.1% and -19.1% | inhibition ([16]; at 0.5 µM): -29.6% (inactive) and -14.9% (inactive) | inhibition ([16]; cisplatin combination, at 0.5 µM): -28.5% and -4.54% | inhibition ([16]; cisplatin combination, at 5 µM): 10.8% and 15.8% | inhibition ([16]; measured here: BGB IC40 combination 0.05 uM, at 0.05 µM): 35.1% and 9.21% | inhibition ([16]; single agent, at 5 µM): -17.9% and 3.25% | inhibition ([17]; at 0.5 µM): -14.2% (inactive) and -26.4% (inactive) | inhibition ([17]; cisplatin combo, at 5 µM): -20.2% and -20.5% | inhibition ([17]; measured here: BGB IC40 combination, at 0.05 µM): -25.5% and -24.7% | inhibition [17, 22]: -16.3% and -39.4% | inhibition ([17]; single agent, at 5 µM): -18.8% and -0.235% | inhibition ([18]; at 0.5 µM): 27.6% (inactive) and 42.6% (inactive) | inhibition [18, 20]: 19.9% and 59.6% | inhibition [18, 21]: 30.4% and 32.6% | inhibition ([18]; single agent, at 0.05 µM): -27% and -16.2% | inhibition ([18]; single agent, at 5 µM): 72.5% and 78.1%
